Assay outcomes deposited in PubChem by several laboratories.
LANA-H2B inh: blocks KSHV LANA binding to histone H2A/H2B. AID 2629. inhibition, % (no concentration beside the values). Q9QR71. cell-free LANA-H2A/H2B peptide, fluorescence polarization. 320,000 tested, 0.6% active; in the data active means inhibition mostly above about 10%, no sharp cut-off; inactive means mostly below about 6.7%
LYPLA2 inh: blocks human lysophospholipase 2, a PME1 counter-screen; inhibition, % at 5.9 µM; recombinant LYPLA2, FP-Rh probe fluorescence polarization; 320,000 tested, 0.38% active; O95372;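 active means inhibition above the screen-wide mean plus 3 SD, limit set per campaign, cut at about 26% in these data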
EBNA-1 inh: blocks EBNA-1 binding to DNA | AID 1950 | 300,000 tested, 0.34% active | EBNA-1 DNA binding, fluorescence polarization | inhibition, % at 14.8 µM; in the data active means inhibition above about 28%
ZTA DNA inh: blocks Epstein-Barr virus ZTA, an EBNA-1 counter-screen; P03206; ZTA-DNA binding, fluorescence polarization; inhibition, % at 11 µM; 320,000 tested, 0.15% active; in the data active means inhibition above about 33%
Target sequence (P03206 whole entry, looked up): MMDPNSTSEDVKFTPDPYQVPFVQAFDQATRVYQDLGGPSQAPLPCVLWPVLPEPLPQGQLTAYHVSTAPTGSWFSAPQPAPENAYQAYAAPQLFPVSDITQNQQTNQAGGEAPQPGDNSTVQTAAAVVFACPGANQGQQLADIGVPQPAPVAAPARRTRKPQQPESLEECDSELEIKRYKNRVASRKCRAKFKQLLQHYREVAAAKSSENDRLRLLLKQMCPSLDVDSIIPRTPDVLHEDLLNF
LYPLA1 counter: blocks human lysophospholipase 1, a PME1 counter-screen; O75608; recombinant LYPLA1, FP-Rh probe fluorescence polarization; inhibition, % at 5.9 µM; 320,000 tested, 0.16% active; AID 2174;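 active means inhibition above the mean of all tested compounds plus 3 SD, set per campaign, cut at about 14% in these data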;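 further: inhibitors block serine hydrolase probe labeling of LYPLA1 so polarization falls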
Target sequence (O75608 whole entry, looked up): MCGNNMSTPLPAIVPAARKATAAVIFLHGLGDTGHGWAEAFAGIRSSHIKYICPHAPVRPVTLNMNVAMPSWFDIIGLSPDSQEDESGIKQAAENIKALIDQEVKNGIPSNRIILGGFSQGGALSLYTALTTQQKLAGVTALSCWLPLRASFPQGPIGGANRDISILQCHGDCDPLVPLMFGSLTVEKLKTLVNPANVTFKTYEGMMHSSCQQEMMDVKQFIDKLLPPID
LYPLA2 conf: LYPLA2 (human) inhibition, confirmation counter-screen; shares compounds with LYPLA2 inh; AID 2232; recombinant LYPLA2, FP-Rh probe fluorescence polarization; inhibition, % at 5.9 µM; 1,100 tested, 72% active;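 active means mean inhibition across replicates above the hit cutoff set in the primary screen, cut at about 26% in these data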;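 further: blocked labeling of the enzyme by serine hydrolase FP-Rh probe lowers polarization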
Zta DNA confirm: EBV ZTA DNA binding inhibition, confirmation | Zta-ZRE DNA binding, fluorescence polarization | inhibition, % at 11.1 µM | 320 tested, 30% active | AID 2361 | shares compounds with ZTA DNA inh;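 active means mean inhibition across triplicate runs above the hit threshold derived for the original primary screen, cut at about 33% in these data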
EBNA-1 counter: counter-screen for ZTA inhibitors: EBNA-1 DNA binding inhibition. shares compounds with ZTA DNA inh. fluorescence polarization. inhibition, % at 14.8 µM. 320 tested, under 10 active; call rule not given here
Each line names hits and unclear results; the compound was inactive in the other large screens (follow-up assays come after a bar, where shown). An excerpt weighted towards active compounds, which were near 1.4% of everything screened.

Cc1ccc(N(CC2CO2)S(=O)(=O)c2ccccc2[N+](=O)[O-])cc1 (stereo unspecified)	none
COc1cc(OC)c(Cl)cc1N	none
CN(C)CCOc1ccccc1-c1ccccc1	ZTA DNA inh 37 | Zta DNA confirm inactive | EBNA-1 counter inactive
O=C(CC(C(=O)O)c1ccc(Cl)cc1Cl)c1ccc(Cl)cc1 (stereo unspecified)	ZTA DNA inh 33 | Zta DNA confirm inactive | EBNA-1 counter inactive
CC1CCC(NC(=O)c2cc(S(=O)(=O)N3CCCCC3)ccc2N2CCOCC2)CC1 (stereo unspecified)	none (no result: EBNA-1 inh)
Oc1ccc(N=Cc2ccc(-c3cccs3)s2)cc1	LYPLA2 inh 29, ZTA DNA inh 46 | LYPLA2 conf inactive | Zta DNA confirm 47 | EBNA-1 counter inactive
O=S(=O)(N/N=C1/CCCc2ccccc21)c1ccc(Br)cc1	none
Cc1cccc(N/C(N)=N/c2nc(C(F)(F)F)cc(=O)[nH]2)c1C	none
CN(CC(=O)Nc1ccc(F)cc1[N+](=O)[O-])C1CCS(=O)(=O)C1 (stereo unspecified)	none (no result: LYPLA2 inh, EBNA-1 inh, ZTA DNA inh, LYPLA1 counter)
Cc1ccc(NC(=O)CSCC#N)cc1	ZTA DNA inh 34 | Zta DNA confirm inactive | EBNA-1 counter inactive
CCOc1c(C)cnc2c1c(=O)n(Cc1cccc(Cl)c1)c(=O)n2C	none
CCOC(=O)Cc1csc(NC(=O)COc2ccccc2OCC)n1	ZTA DNA inh 48 | Zta DNA confirm inactive | EBNA-1 counter inactive
CC(=O)c1ccc(N2CCN(S(=O)(=O)c3cn(C)c(C)n3)CC2)cc1	none
CC(=O)Nc1ccc2[nH]c(C)cc(=O)c2c1	ZTA DNA inh 87 | Zta DNA confirm inactive | EBNA-1 counter inactive
COc1ccccc1CCC(=O)N1CCN(S(=O)(=O)c2cccc(F)c2)CC1	none
C/C(=N\NC(=S)NCCc1ccccc1)c1ccc(C#N)cc1	ZTA DNA inh 38 | Zta DNA confirm inactive | EBNA-1 counter inactive
O=c1[nH]c(/C=C\c2cccc(Cl)c2)nc(O)c1[N+](=O)[O-]	ZTA DNA inh 40 | Zta DNA confirm 38 | EBNA-1 counter inactive
COc1ccc(-c2coc3c(CN4CCCCC4)c(O)c(CN4CCCCC4)c(O)c3c2=O)cc1	ZTA DNA inh 73 | Zta DNA confirm inactive | EBNA-1 counter inactive
CCOc1ccc(NC(=O)CSc2nccn(-c3ccc4c(c3)OCCO4)c2=O)cc1	ZTA DNA inh 47 | Zta DNA confirm inactive | EBNA-1 counter inactive
Cc1ccccc1NC(=O)C(=O)NNC(=O)COc1ccc2ccccc2c1	none
COc1ccc(Cl)cc1C(=O)Nc1cccc(-c2ccc3nncn3n2)c1	LYPLA2 inh 27, ZTA DNA inh 92 | LYPLA2 conf 30 | Zta DNA confirm 118 | EBNA-1 counter inactive
CCOC(=O)c1cnn(C)c1NC(=O)c1ccc(Cl)cc1Cl	none
Cc1ccc(S(=O)(=O)N2CCCCC2)cc1NC(=O)c1cccs1	none (no result: EBNA-1 inh)
Cc1ccc([N+](=O)[O-])cc1NC(=O)C1CCN(S(C)(=O)=O)CC1	ZTA DNA inh 49 | Zta DNA confirm inactive | EBNA-1 counter inactive
COc1ccc(OC(=O)N2CCOCC2)cc1	none
CCOc1ccc2c(=O)c(Oc3ccccc3)c(C)oc2c1	ZTA DNA inh 139 | Zta DNA confirm inactive | EBNA-1 counter inactive
O=C(O)c1ccc(S(=O)(=O)/N=C2\C=C(Nc3ccccc3F)C(=O)c3ccccc32)cc1	LYPLA2 inh 26, ZTA DNA inh 62 | LYPLA2 conf 75 | Zta DNA confirm 69 | EBNA-1 counter inactive
COc1ccc(S(=O)(=O)N2CCCCCC2)cc1C(=O)N(C)CC(=O)Nc1ccccc1Cl	none
CC(C)OC(=O)c1cc(NC(=S)Nc2ccc([N+](=O)[O-])cc2)cc(C(=O)OC(C)C)c1	ZTA DNA inh 52 | Zta DNA confirm inactive | EBNA-1 counter inactive
O=C(O)c1ccc(N/N=C/C2=C(N3CCOCC3)C(=C\c3ccccc3)/CC2)cc1	ZTA DNA inh 69 | Zta DNA confirm inactive | EBNA-1 counter inactive
C#CCOCCOCCOCCNc1nc(N2CCN(C(=O)CCCCCCCCCCNC(=O)Cn3cc(CCCCCN)nn3)CC2)nc(N2CCN(C(=O)CCCCCCCCCCNC(=O)[C@H]([C@@H](C)CC)n3cc(CCCCCN)nn3)CC2)n1	LYPLA2 inh 31, ZTA DNA inh 83 | LYPLA2 conf inactive | Zta DNA confirm 35 | EBNA-1 counter inactive
CCOC(=O)C1(Cc2cccc(OC)c2)CCN(CC=C(C)C)CC1	ZTA DNA inh 95 | Zta DNA confirm inactive | EBNA-1 counter inactive
COc1ccc(-n2c(SCC(=O)Nc3nccs3)nc3sc4c(c3c2=O)CCN(C)C4)cc1	none
CC(=O)NC(CCS(C)(=O)=O)C(=O)Nc1ccc(Cl)c(Cl)c1 (stereo unspecified)	ZTA DNA inh 36 | Zta DNA confirm inactive | EBNA-1 counter inactive
Cc1ccc(NC(=O)CCc2nnc(SCC(=O)Nc3ccccc3C)n2C)cc1Cl	ZTA DNA inh 69 | Zta DNA confirm inactive | EBNA-1 counter inactive
O=C(CCc1nc2ccccc2s1)N1CCN(c2ccccc2)CC1	none
CCOC(=O)C1CCCCN1Cc1ccc(OC)c(OC)c1 (stereo unspecified)	ZTA DNA inh 34 | Zta DNA confirm inactive | EBNA-1 counter inactive
CCCCn1c(N)c(N(CCOC)C(=O)c2ccc(S(=O)(=O)N3CCC(C)CC3)cc2)c(=O)[nH]c1=O	none
O=C(NCCCc1ccc(F)cc1)C1CCC(=O)N(CCN2CCOCC2)C1 (stereo unspecified)	none
CCC(C)Sc1cc(-c2nc3ccc(C)cn3c2NCc2ccccc2)ccc1OC (stereo unspecified)	ZTA DNA inh 40 | Zta DNA confirm 93 | EBNA-1 counter inactive
C#CCOCCOCCOCCNc1nc(N2CCN(C(=O)CCCCCCCCCCNC(=O)[C@H](CCCCN)n3cc(CCCC(=O)O)nn3)CC2)nc(N2CCN(C(=O)CCCCCCCCCCNC(=O)[C@H](CCCN=C(N)N)n3cc(C[C@@H](C)CC)nn3)CC2)n1	ZTA DNA inh 48 | Zta DNA confirm inactive | EBNA-1 counter inactive
N#Cc1ccc(C(=O)Nn2cnnc2)cc1	none
O=C(Nc1ccccc1Sc1ccccc1)c1ccccc1F	ZTA DNA inh 37 | Zta DNA confirm inactive | EBNA-1 counter inactive
O=C(COC(=O)c1ccc(F)cc1F)NC(=O)Nc1ccc2c(c1)OCCO2	none (no result: EBNA-1 inh)
O=C(CNC(=O)N1CC(=O)Nc2ccccc21)NCc1cccc(Cl)c1	none
COc1ccc(OC)c(N)c1	ZTA DNA inh 37 | Zta DNA confirm inactive | EBNA-1 counter inactive
CCOC(=O)C(C)Sc1ncc(-c2ccccc2)cn1 (stereo unspecified)	ZTA DNA inh 79 | Zta DNA confirm inactive | EBNA-1 counter inactive
CC1(C)CC(=O)C=C(c2ccc(-c3ccccc3)cc2)C1	ZTA DNA inh 48 (no result: EBNA-1 inh) | Zta DNA confirm inactive | EBNA-1 counter inactive
